Test [1] in a line: qHTS drug screen for cell cycle checkpoint inhibitors in PARPi-resistant BRCA-mutant ovarian cancer cell lines. (AID 1963452; calls by dose curve). Particulars: PEO1/OlaR viability, CellTiter-Glo luminescence, 96 h, stronger effect = lower value. In short, it runs like this:
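PEO1, PEO4 and PEO1/OlaR ovarian cancer cells, 600 per well, exposed 96 h at 37C to a dilution series. Viability read by CellTiter-Glo luminescence, normalized to DMSO and empty wells; activity summarized as Z-AUC.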

Test [2] is described as follows: qHTS for identification of novel therapeutic agents for treatment of microphthalmiaassociated transcription factor (MiT) renal cell carcinoma (RCC) (AID 1963991). The settings on record: CellTiter-Glo, 48 h, stronger effect = lower value. In short, it runs like this: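 Three TFE3-fusion RCC lines (UOK109, UOK124, UOK145), 500 cells/well in complete medium, were treated with MIPE 4.0 compounds for 48 hours at 37 C. Viability was by CellTiter-Glo luminescence, normalized to DMSO (100%) and empty wells (0%); curves fitted over 11 concentrations.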
Background: qHTS replaces the single test concentration by a dilution series.

A short description of test [3]: qHTS profiling for inhibitors of Plasmodium falciparum proliferation (AID 504749).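 Further: 0% = DMSO vehicle and full inhibition = artemisinin control; nearly all actives have a fitted effect of over 60% in size.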 The settings on record: P. falciparum in erythrocytes, SYBR Green DNA, 72 h. In short, it runs like this: (§1)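 Infected RBCs, 0.3% parasitemia/2.5% Hct final; cpd 72 h, 37 C, 5% CO2; lysis buffer with saponin/triton/SYBR Green I, o/n RT dark; FI 485/535; norm. to artemisinin (0.29 uM) and DMSO.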

Test [4] deals with 3D7. The description is as above. Particulars: P. falciparum in erythrocytes, SYBR Green DNA, 72 h; series mostly up to 28.7 µM. An outline of the steps: as §1
Test [5] deals with AS120. Described as above. The settings on record: P. falciparum in erythrocytes, SYBR Green DNA, 72 h; series mostly up to 28.7 µM. An outline of the steps: as §1
Test [6] deals with ATS189. The description is as above. Particulars: P. falciparum in erythrocytes, SYBR Green DNA, 72 h; series mostly up to 28.7 µM. An outline of the steps:
as §1

Test [7] relates to ATS95. The description is as above. The settings on record: P. falciparum in erythrocytes, SYBR Green DNA, 72 h; series mostly up to 28.7 µM. In short, it runs like this: as §1
In test [8] the test system is C2A. Described as above. The settings on record: P. falciparum in erythrocytes, SYBR Green DNA, 72 h; series mostly up to 28.7 µM. An outline of the steps: as §1
Test [9] concerns CP185. The test is described as above. The settings on record: P. falciparum in erythrocytes, SYBR Green DNA, 72 h; series mostly up to 28.7 µM. In short, it runs like this:
as §1

The subject of test [10] is 7G8. Described as above. The settings on record: P. falciparum in erythrocytes, SYBR Green DNA, 72 h; series mostly up to 28.7 µM. An outline of the steps:
as §1

In test [11] the test system is AA1029. The test is described as above. The settings on record: P. falciparum in erythrocytes, SYBR Green DNA, 72 h; series mostly up to 28.7 µM. An outline of the steps: as §1
Setting [12] is: measured here: PEO1 parental Z-AUC.
The mark [13] stands for this setting: TFE3-RCC UOK109 viability, measured here: UOK109 Z-AUC.
Where [14] appears, read: TFE3-RCC viability, measured here: UOK124 Z-AUC.
The mark [15] stands for this setting: TFE3-RCC viability, measured here: UOK145 Z-AUC.
[16] abbreviates: at 28.7 µM (top of the series), parasite line A.
Where [17] appears, read: at 28.7 µM (top of the series), parasite line B.

Experimental findings from PubChem BioAssay (NCATS) are described below.

Each structure is given as a SMILES string. Results filed as inconclusive are left out. Activity calls are given as the source filed them. Unless noted, the call rests on the fitted dose curve; in most records, active means well fitted inhibition curve with a large enough effect; inconclusive means small, poorly fitted or top-dose-only effect; inactive means flat fitted curve, though single readings scatter.

As for `CC(=O)[C@H]1CC[C@H]2[C@@H]3CC=C4C[C@@H](O)CC[C@]4(C)[C@H]3CC[C@]12C`, the results for the Z-AUC in [1], in test [1] (setting [12]) and in test [1] (measured here: PEO4 Z-AUC) were 1.05 (inactive), 0.974 and 0.706, respectively. In addition, the z-score amounted to 0.424 in test [2] (setting [13]), 0.52 in test [2] (setting [14]) and 0.375 in [2] (setting [15]).
Turning to `COC(c1ccccc1)(c1ccccc1)[C@H](Oc1nc(C)cc(C)n1)C(=O)O`, the Z-AUC in test [1] was 1.02 (inactive); in test [1] (setting [12]), 1.24; in test [1] (measured here: PEO4 Z-AUC), 1.24. The z-score came to 1.16 in [2] (setting [13]), 0.918 in test [2] (setting [14]) and 0.706 in test [2] (setting [15]).
Take `C[C@@H]1CN(c2c(F)c(N)c3c(=O)c(C(=O)O)cn(C4CC4)c3c2F)C[C@H](C)N1`: the Z-AUC is 1.35 (inactive) in test [1], 1.39 in test [1] (setting [12]) and 1.15 in test [1] (measured here: PEO4 Z-AUC). The z-score in [2] (setting [13]) came out at 1.8; in [2] (setting [14]), 2.67; in [2] (setting [15]) it was 1.6.
In the case of `COc1c(N2CCNC(C)C2)c(F)cc2c(=O)c(C(=O)O)cn(C3CC3)c12` (stereo unspecified), the Z-AUC is 0.833 (inactive) in test [1], 0.836 in test [1] (setting [12]) and 0.282 in [1] (measured here: PEO4 Z-AUC). In addition, the z-score in test [2] (setting [13]) is 0.46; in [2] (setting [14]), 0.931; in test [2] (setting [15]) it was 0.897. Moreover, the results for the activity, negative = inhibition in [3] (setting [16]) and in test [3] (setting [17]) were -14.8% (inactive) and -1.5% (inactive), respectively. Also, the Potency result in test [4], in test [5], in test [6], in test [7], in [8] and in test [9] was “inactive” each time.
Take `CCn1cc(C(=O)O)c(=O)c2cc(F)c(N3CCNCC3)cc21`: the Z-AUC in [1] is 0.488 (inactive); in [1] (setting [12]) it was 0.343; in test [1] (measured here: PEO4 Z-AUC) it was 0.192. Also, the z-score in test [2] (setting [13]) worked out at 1.12; in [2] (setting [14]), 2.59; in test [2] (setting [15]), 1.26. In addition, the activity, negative = inhibition in test [3] (at 12.8 µM (top of the series), parasite line A) is -24.5% (inactive); in test [3] (at 12.8 µM (top of the series), parasite line B) it was -18% (inactive). For the same compound, the Potency result in [4], in test [10], in [11], in test [5], in test [6] and in test [7] was “inactive” throughout. For the same compound, the Potency entry in test [8] was “inactive”.
Consider `O=C(O)CCn1c2c(c3ccccc31)C[C@H](NS(=O)(=O)c1ccc(F)cc1)CC2`, for which the Z-AUC in test [1] is 0.321 (inactive); in [1] (setting [12]), 0.0173; in test [1] (measured here: PEO4 Z-AUC), 0.558. For the same compound, the z-score amounted to 0.68 in test [2] (setting [13]), 0.798 in test [2] (setting [14]) and 0.766 in test [2] (setting [15]).
As for `Cn1nnc2c(C(N)=O)ncn2c1=O`, the Z-AUC was 1.52 (inactive) in [1], 1.36 in test [1] (setting [12]) and 1.39 in test [1] (measured here: PEO4 Z-AUC). For the same compound, the z-score stood at 0.106 in test [2] (setting [13]), 0.527 in test [2] (setting [14]) and 0.42 in test [2] (setting [15]). Also, the activity, negative = inhibition in test [3] (setting [16]) was 6.45% (inactive); in [3] (setting [17]), 3.99% (inactive). Further, the Potency entry in test [4], in [10], in [11], in test [5], in [6] and in test [7] was “inactive” each time. Also, the Potency entry in test [8] and in test [9] was “inactive” each time.
For the compound `C#CCN[C@@H]1CCc2ccccc21`, the Z-AUC in test [1] is -0.484 (inactive); in test [1] (setting [12]), -0.355; in test [1] (measured here: PEO4 Z-AUC), -0.739. For the same compound, the figures for the z-score in test [2] (setting [13]), in [2] (setting [14]) and in test [2] (setting [15]) were 0.682, 0.222 and 0.635, respectively. In addition, the activity, negative = inhibition in test [3] (setting [16]) is 16.7% (inactive); in test [3] (setting [17]), 9.12% (inactive). The Potency entry in [4], in test [10], in test [11], in test [5], in [6] and in [7] was “inactive” in each case. In addition, the Potency result in test [8] and in test [9] was “inactive” each time.
In the case of `CC1=NN(c2ccccc2)C(=O)C1`, the figures for the Z-AUC in [1], in [1] (setting [12]) and in test [1] (measured here: PEO4 Z-AUC) were 0.285 (inactive), 0.838 and 1.05, respectively. For the same compound, the z-score was -4.96 in [2] (setting [13]), 0.556 in test [2] (setting [14]) and -3.3 in test [2] (setting [15]). For the same compound, the activity, negative = inhibition was 3.27% (inactive) in [3] (setting [16]) and -12.4% (inactive) in test [3] (setting [17]). The Potency result in [4], in test [10], in [11], in test [5], in [6] and in test [7] was “inactive” throughout. The Potency result in test [8] and in [9] was “inactive” throughout.
